Among the test systems are HCT-15 colon; HT29 colon; SNB-75 CNS; SNB-19 CNS; U251 CNS; PC-3 prostate; UACC-62 melanoma; LOX IMVI melanoma; SK-MEL-28 melanoma; SK-MEL-5 melanoma.
Assay in all cases: NCI-60 one-dose screen, 48 h (100 = growth as untreated, 0 = no growth, -100 = all killed)
Conditions in all cases: 10 µM unless noted

SMILES strings stand for the structures. This is part of a sample that, as a whole, favours compounds with a hit. Of some 83,000 tested, about 20% had one in any assay.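 Values shown are percent growth following 48 h exposure of cells in 96-well plates to a single concentration of compound; below 10 was considered active.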 A number with no mark means an inactive call. The source made the active and inactive calls.

On to `O=C1c2cc3c(cc2-c2c1c1ccc(Cl)cc1c(=O)n2C[C@H](O)[C@@H](O)[C@H](O)CO)OCO3`, for which the growth with HCT-15 colon is 0.364% (active); in the test on HT29 colon, -14.4% (active); with SNB-75 CNS it was -1.89% (active); with SNB-19 CNS, 7.77% (active); in the test with U251 CNS, -26.9% (active); in the test with PC-3 prostate it was 12.7%. Moreover, the growth in the test on UACC-62 melanoma was -86.9% (active); in the test with LOX IMVI melanoma, -18.5% (active); with SK-MEL-28 melanoma, -18.8% (active).
For `COc1ccc2c(c1)c(-c1nc(-c3c[nH]c4ncccc34)cs1)cn2CCCN1CCCCC1`, the growth in the test with HCT-15 colon is -5.93% (active); with HT29 colon, -51.8% (active); in the test with SNB-75 CNS it was 46.9%; in the test on SNB-19 CNS, 43.9%; with U251 CNS it was -17.7% (active); in the test on PC-3 prostate, 28.5%. The growth is -87.6% (active) in the test on SK-MEL-5 melanoma, -75.6% (active) with LOX IMVI melanoma and -74.9% (active) with SK-MEL-28 melanoma.
Take `Cn1c(=O)c2c(ncn2CC(=O)Nc2ccc(S(N)(=O)=O)cc2)n(C)c1=O`: the growth in the test with HCT-15 colon is 106%; in the test with HT29 colon it was 94.8%; in the test with SNB-75 CNS, 87.8%; in the test on SNB-19 CNS, 102%; in the test with U251 CNS, 96.6%; in the test with PC-3 prostate, 83.4%. Further, the growth in the test on SK-MEL-5 melanoma is 111%; in the test on LOX IMVI melanoma, 97.6%; with SK-MEL-28 melanoma, 115%.
On to `COC(=O)[C@]12CC[C@@H](C)[C@H](C)[C@@H]1C1=CC[C@@H]3[C@@](C)(CC#N)C4=C(C[C@@]3(C)[C@]1(C)CC2)OC[C@]4(C)C=O`, for which the growth with HCT-15 colon is 0.689% (active); with HT29 colon, -20.7% (active); with SNB-75 CNS, 19.3%; in the test with SNB-19 CNS, 8.5% (active); in the test on U251 CNS, -45.7% (active); with PC-3 prostate, 9.95% (active). Also, the results for the growth in the test with SK-MEL-5 melanoma, in the test with LOX IMVI melanoma and with SK-MEL-28 melanoma were -89% (active), -99% (active) and -19.6% (active), respectively.
Turning to `COc1ccc(-c2cc(=O)oc3ccc(Cl)cc23)cc1F`, the growth with HCT-15 colon was 11.7%; with HT29 colon, -5.75% (active); in the test on SNB-75 CNS, 46%; in the test on SNB-19 CNS, 23.5%; in the test with U251 CNS, 4.46% (active); in the test with PC-3 prostate, 11%. In addition, the growth was 30.1% in the test with UACC-62 melanoma, 21.9% in the test with LOX IMVI melanoma and 59.5% in the test on SK-MEL-28 melanoma.
On to `O=P(O)(c1ccccc1)c1ccccc1I`, for which the growth was 111% with HCT-15 colon; 80% with HT29 colon; 84% in the test with SNB-75 CNS; 103% in the test on SNB-19 CNS; 89.3% in the test with U251 CNS; 82.1% in the test on PC-3 prostate. The growth with SK-MEL-5 melanoma was 96.8%; in the test on LOX IMVI melanoma it was 93.8%; in the test on SK-MEL-28 melanoma it was 108%.
For the compound `OCCNc1nc(Nc2ccc(Cl)c(Cl)c2)nc2ccccc12`, the growth with HCT-15 colon was 26.2%; in the test with HT29 colon, 9.9% (active); with SNB-75 CNS it was 61.1%; in the test with SNB-19 CNS, 55.5%; in the test on U251 CNS, 34.2%; in the test on PC-3 prostate, 18.8%. Moreover, the growth in the test with UACC-62 melanoma is 57.1%; in the test on LOX IMVI melanoma, 34.1%; in the test with SK-MEL-28 melanoma it was 73.6%.
As to `Cn1c2c(Cl)c(Cl)ccc2c2c(C#N)c[nH]c(=O)c21`, the growth in the test on HCT-15 colon is 99%; in the test on HT29 colon, 99.5%; in the test with SNB-75 CNS it was 91.9%; in the test with SNB-19 CNS, 97.3%; in the test on U251 CNS, 101%; in the test on PC-3 prostate it was 74.3%. The growth in the test with UACC-62 melanoma is 93.4%; with LOX IMVI melanoma, 91.9%; with SK-MEL-28 melanoma, 114%.
On to `CCCCCCCCNc1cccc2c1C(=O)c1ccccc1C2=O`, for which the growth with HCT-15 colon was 107%; in the test on HT29 colon, 89.7%; with SNB-75 CNS it was 98.3%; with SNB-19 CNS, 96.4%; with U251 CNS, 110%; with PC-3 prostate, 104%. The growth is 96% in the test on UACC-62 melanoma, 105% in the test on LOX IMVI melanoma and 114% in the test on SK-MEL-28 melanoma.
For `CC(C)(C)c1ccc(OCCCCCCCN2CCNCC2)cc1`, the growth with HCT-15 colon is -22.1% (active); in the test with HT29 colon, 6.93% (active); with SNB-75 CNS, 51.8%; in the test with SNB-19 CNS it was 54.4%; with U251 CNS, 12.9%; with PC-3 prostate, 28.1%. In addition, the growth was 43.9% with SK-MEL-5 melanoma, -77.8% (active) with LOX IMVI melanoma and 53% in the test on SK-MEL-28 melanoma.
As for `COC(=O)CNc1nc(N(C)O)nc(N(C)O)n1`, the growth in the test on HCT-15 colon was 30.4%; with HT29 colon, 41.7%; in the test on SNB-75 CNS, 96.4%; in the test with SNB-19 CNS, 47.6%; with U251 CNS, 36.5%; with PC-3 prostate, 37.9%. Besides, the growth is 42.9% with UACC-62 melanoma, 33.4% in the test with LOX IMVI melanoma and 42% in the test with SK-MEL-28 melanoma.
With `Cn1nc(-c2ccccc2)c2c(-c3ccccc3)onc2c1=O`, the growth with HCT-15 colon was 38.3%; in the test on HT29 colon, 1.6% (active); in the test on SNB-75 CNS it was 20.9%; with SNB-19 CNS it was 34.3%; in the test with U251 CNS, 25.2%; in the test with PC-3 prostate, 32.4%. Moreover, the growth in the test with UACC-62 melanoma is 38.1%; in the test with LOX IMVI melanoma, 53.4%; in the test on SK-MEL-28 melanoma it was 74.5%.
For the compound `NNC(=O)c1nc2ccccc2[nH]1`, the growth is 108% in the test with HCT-15 colon; 103% in the test on HT29 colon; 97.4% in the test with SNB-75 CNS; 103% in the test with SNB-19 CNS; 86.2% in the test with U251 CNS; 96.7% with PC-3 prostate. The growth with LOX IMVI melanoma is 95.3%; in the test on SK-MEL-28 melanoma it was 111%.
With `CN(CSc1ccc(Cl)cc1)c1ccc(CSc2ccc(Cl)cc2)cc1`, the growth was 62.8% with HCT-15 colon; 96.8% with HT29 colon; 86% in the test on SNB-75 CNS; 84.7% in the test with SNB-19 CNS; 53.6% in the test with U251 CNS; 38.4% with PC-3 prostate. The figures for the growth in the test on UACC-62 melanoma and in the test with SK-MEL-28 melanoma were 84% and 79.9%, respectively.
